Data: ChEMBL document CHEMBL4513216, “Probing the Open Global Health Chemical Diversity Library for Multistage-Active Starting Points for Next-Generation Antimalarials” (ACS Infect Dis, 2020)
The campaign covered roughly 69,000 compounds. About 8,600 (12%) showed an effect of 50% or more. Many of the other results were omitted from the sample, so strong results are more common in it than they were.

test system: Plasmodium berghei; test: Screen against P. berghei liver stage (PbLuc), transformed with Luciferase, at 10uM; type: functional, HepG2; conditions: tested at 10 uM

| Structure (SMILES) | INHIBITION [%] |
| --- | --- |
| CCc1cc(C(F)(F)F)n2nc(C3CCCN3C3CCSCC3)cc2n1 (stereo not drawn) | 18.95 |
| NCC1CN(C(=O)c2cccc(-n3cccn3)c2)CCO1 (stereo not drawn) | 40.5 |
| O=C1CN(c2ccc(CNC(=O)Nc3nccs3)cc2)CCN1 | 13.8 |
| Cc1cc2ccccc2n1CCC(=O)NCCS(C)(=O)=O | 0.426 |
| CCOc1ccc(NC(C)=O)cc1S(=O)(=O)Nc1cc(C)on1 | 54.2 |
| NC(=O)CN1CCCC(c2ccnc(Nc3ncccn3)c2)C1 (stereo not drawn) | 37.55 |
| Cc1cccc(OCCSCCn2nc3ccccn3c2=O)c1 | 22 |
| CCN(CC)CCCC(C)NC(=O)c1cccnc1-n1cccn1 (stereo not drawn) | -7.13 |
| O=C(c1ccoc1)N1CC[C@H]2C[C@@H](c3nnc(C4CC4)o3)O[C@@H]2C1 | 35.8 |
| CCN1CCOCC12CCN(c1ccc(C#N)cc1)CC2 | 2.4 |
| COCCN(C)C[C@@H]1CN(C(=O)NC2CCCCC2)C[C@@H]1CO | 50.2 |
| COc1cc2nc(C)n(CC(=O)NCCCO)c(=O)c2cc1OC | -5.01 |
| Cc1nc(NC(=O)NC2CC(=O)N(C)C2)nn1C(C)C (stereo not drawn) | 40.6 |
| CN(Cc1cccnc1)C(CO)c1cccc(Br)c1 (stereo not drawn) | 85.2 |
| OCCOCc1n[nH]c2c1CN(Cc1cccs1)C2 | 58.5 |
| CCc1nc(CNC(C)c2cccc(N3CCCC3=O)c2)cs1 (stereo not drawn) | 10.8 |
| COCC1c2nnn(C)c2CCN1C(=O)Cc1ccc2c(c1)OCO2 (stereo not drawn) | -10.5 |
| CN(C)C(C)(C)CNCc1c[nH]nc1-c1cc2ccccc2o1 | 36.9 |
| Cc1ccc(CN(Cc2[nH]cnc2C)C2CC(C)(C)NC(C)(C)C2)o1 | 38.2 |
| CCN1CCCC(C)(C(=O)NCc2nccn2Cc2ccccc2)C1 (stereo not drawn) | 47.2 |
| CC(=O)N1CCCC2(CCN(Cc3ccc(Cl)c(C(F)(F)F)c3)C2)C1 (stereo not drawn) | -18.5 |
| Cc1occc1C(=O)N1CCC2(CCN(Cc3nccs3)C2)CC1 | 1.81 |

| Structure (SMILES) | INHIBITION [%] |
| --- | --- |
| N#Cc1c(Cl)nsc1NCc1ccnc(OCC(F)(F)F)c1 | 81.7 |
| NCC1Cc2cccc(-c3nccc(N4CCC(O)CC4)n3)c2O1 (stereo not drawn) | 92.1 |
| CCOC(=O)[C@@H]1[C@@H](c2ccccc2)CN2CCNC[C@H]12 | 50.2 |
| CCc1n[nH]c(C(=O)N2CCCC3(CN(C)C(=O)O3)C2)c1C (stereo not drawn) | 45.2 |
| Cn1cc(C2CC(=O)NC23CCN(CC2CC2)CC3)cn1 (stereo not drawn) | 48.7 |
| O=C(C1CCCC1)N1CCC(Nc2ccncn2)CC1 | 49.9 |
| COCCN1C=NC2(CCC(C(=O)Nc3ccc(C)cc3)CC2)C1=O (stereo not drawn) | 63.5 |
| CN1CCC(CN(C)S(=O)(=O)CC2CCCCC2)CC1 | 72.3 |
| Cc1cnc(Nc2cccc(C3CCCN3C(=O)CO)n2)s1 (stereo not drawn) | -0.902 |
| CCN(CC)S(=O)(=O)N1CCC(c2c(C(N)=O)sc3ccccc23)C1 (stereo not drawn) | 27.6 |
| CC(C)(C)OC(=O)N(CCNS(=O)(=O)N1CCOCC1)C1CC1 | -28 |
| N#Cc1ccc(C2CC(=O)Nc3c2cnn3C2CCCC2)cc1 (stereo not drawn) | -11.1 |
| CCN(CC)S(=O)(=O)N1CCCN(CC(=O)NC(C)C)CC1 | 57.2 |
| CSc1ccc(C(=O)N2C[C@@H]3CC[C@H]2CN(Cc2cccnc2)C3)cc1 | -5.19 |
| Nc1ccnn1C1CCN(Cc2ccccc2)C1 (stereo not drawn) | 43.1 |
| Cc1ccccc1N1CCCN(C(=O)CCc2ccncc2)CC1 | 26.9 |
| CN1CC(Oc2ccc(Cl)cc2)=NC(SCC(=O)c2ccccc2)=N1 | 12.9 |
| CC(C)NC(=O)[C@@H]1CC[C@@H]2[C@@H](CCN2Cc2cn(C)c3ccccc23)O1 | 65.1 |
| CN(C)S(=O)(=O)N1CCC2(COCc3cnc(-c4cccnc4)nc32)C1 (stereo not drawn) | 59.3 |
| Cc1ncsc1-c1nnc(C2CCN(Cc3ccc(Cl)cc3)CC2)o1 | 76.8 |
| Cc1nc(C(=O)N(CC2CCCO2)c2ccncc2)cs1 (stereo not drawn) | 45.5 |
| c1cnnc(N2CCCC2CNCc2nc(-c3ccsc3)no2)c1 (stereo not drawn) | 27.9 |

| Structure (SMILES) | INHIBITION [%] |
| --- | --- |
| CCCSCC(=O)N1C[C@H]2CC[C@@H](C1)N(Cc1ccccn1)C2=O | 35.9 |
| CC(C)COCC(NC(=O)c1ccncc1)c1ccco1 (stereo not drawn) | 28.8 |
| CN1CC=C(c2noc(CCC(=O)N3CCc4ccccc43)n2)CC1 | 32.5 |
| CCN(c1ccc(C(=O)NCCCN2CCCC2)cc1)S(=O)(=O)CC | -7.11 |
| COC(=O)C1CCN(C(=O)c2nnc3ccc(C)cc3n2)CC1 | 49.9 |
| Cc1[nH]c2c(C)ccc(C)c2c1CC(=O)NCCNc1cccnc1 | -17.2 |
| COCC(=O)N1CC[C@@H](OCC2CC2)[C@@H]1Cc1cccnc1 | -31.4 |
| CCc1nc(NS(=O)(=O)c2ccc(C)cc2Cl)no1 | 4.74 |
| Cn1c(=O)oc2ccc(NC(=O)N3CCc4ccccc4C3)cc21 | -3.43 |
| O=C1N(c2ccsc2)CCC12CCCN(c1ccccn1)C2 (stereo not drawn) | 42.1 |
| O=C(O)c1cc(Br)cnc1OCC1CC1 | 14.4 |
| Cc1cnn(C2(C(=O)O)CCN(Cc3oc4ccccc4c3C)CC2)c1 | -0.613 |
| CC(Cc1ccco1)NC(=O)Nc1cccnc1 (stereo not drawn) | -10.1 |
| O=C(NC1CCC(O)CC1)c1cnc2c(cnn2C2CCCC2)c1 (stereo not drawn) | 11.3 |
| CN1C(=O)CC(c2cnn(C)c2)C12CCN(C(=O)c1ccncc1)CC2 (stereo not drawn) | 42.7 |
| Cn1c(=NC(=O)CSCC(=O)Nc2nccs2)sc2ccccc21 | 32.8 |
| Cc1ccc(N2CCCC(NCC(=O)Nc3cc(C)nn3C)C2)nn1 (stereo not drawn) | 21 |
| Cc1nc2c(s1)C(N(C)C(=O)NCCCC(C)(C)CO)CCC2 (stereo not drawn) | 3.67 |
| O=S(=O)(c1cccs1)N1CC[C@H]2[C@H]1CCN2c1ncccn1 | -27 |
| OCC(O)CN(CCN1CCOCC1)Cc1ccco1 (stereo not drawn) | 43.9 |
| CS(=O)(=O)N1CCCC12CCCN(S(=O)(=O)c1cccc(F)c1)C2 (stereo not drawn) | -2.35 |
| CN(C)C(=O)N1C[C@H]2CC[C@@H](C1)N(Cc1ccc3nsnc3c1)C2 | 21.8 |

| Structure (SMILES) | INHIBITION [%] |
| --- | --- |
| O=C1CC(c2ccc(C(F)(F)F)cc2)c2c(n3ccsc3nc2=O)N1 (stereo not drawn) | 17 |
| CC(=O)N1CCCN(C(=O)NCc2cccnc2OC(C)C)CC1 | -40.2 |
| CC(C)N(C)Cc1cn2c(n1)CN(C(=O)c1ccc[nH]1)CC2 | 63.7 |
| CCOCCC1(C(=O)N2CCCC(c3ncc[nH]3)C2)CCCC1 (stereo not drawn) | 72 |
| CCCc1nc(N2CCCCCC2)c2c(n1)c(C)nn2CC | 78.4 |
| Cc1cc(CN2CCN(C(=O)NCc3ccc(C)s3)CC2)on1 | -24.2 |
| CCC(=O)N1CCC(Cc2ccccc2-c2ccccc2F)(C(N)=O)C1 (stereo not drawn) | 29.2 |
| CSc1nc(N)c2c(n1)N=C1COC(=O)C1C2c1cccc(Cl)c1 (stereo not drawn) | 15.9 |
| CN1CCOC(C)(C(=O)N2CCN(C3CCCC3)CC2)C1 (stereo not drawn) | 32.8 |
| Cc1ccc(CN2CCN(c3ccc(F)cn3)CC2=O)cc1C | 11.2 |
| CCc1cc(NCC(O)CN2CCCCC2)n2ncnc2n1 (stereo not drawn) | -0.79 |
| COCCN1CCCc2sc(C(=O)Nc3ccc(C)nc3)nc21 | 16.9 |
| CCc1nc(CC(=O)N2CCn3c(CC)nnc3C2)cs1 | -12.33 |
| COc1ccc(CNC(=O)NCc2nc(C)c(C)s2)cn1 | 48.5 |
| CC1CCCN(C(=O)Nc2ccc(F)c(C(N)=O)c2)C1 (stereo not drawn) | 23.6 |
| c1cnnc(NCC2CN(Cc3ccon3)CCO2)c1 (stereo not drawn) | 50.5 |
| N#Cc1cccc(CN2Cc3nccn3CC(COCC3CC3)C2)c1 (stereo not drawn) | -102 |
| Cc1ccc(CNC(=O)CN2CCOC(Cn3cccn3)C2)s1 (stereo not drawn) | -45.4 |
| O=C(Cc1ccsc1)N1CCCC(c2n[nH]c3ncccc23)C1 (stereo not drawn) | 67.7 |
| COCC(=O)N1CC(c2ccnc(Nc3ccc(C)cn3)n2)C1 | 6.32 |
| CCOCCSc1nnc(Cc2ccccc2F)o1 | -19 |
| Cc1nnc(SCC(=O)NCc2ccc3c(c2)CCC(=O)N3)n1C | 58.2 |

| Structure (SMILES) | INHIBITION [%] |
| --- | --- |
| CN1CCN(CCOc2ccc(NC(=O)c3cnc[nH]3)cc2)CC1 | 1.04 |
| O=C(c1cc(Cn2ccc3ccccc32)[nH]n1)N1CCCCC1CO (stereo not drawn) | 13 |
| Cc1cccc(N2CCOCC3(C2)CN(c2ccoc2)C(=O)CO3)n1 (stereo not drawn) | 32.5 |
| CCOc1ccc(CN2CCCC(c3cc4ncccc4[nH]3)C2)cc1 (stereo not drawn) | 81.5 |
| C1CCC(c2nnc3sc(C4CCOC4)nn23)C1 (stereo not drawn) | 16.7 |
| Cn1c2c(ccc1=O)CC(NC(=O)c1ccsc1)CC2 (stereo not drawn) | 49.4 |
| CC(NC(=O)c1ccnn1C)c1ccc(OCC2CC2)c(F)c1 (stereo not drawn) | 68.2 |
| CCCNC(=O)c1cc2c([nH]c1=O)CC(c1cccs1)CC2=O (stereo not drawn) | 41.8 |
| COc1ccc(-c2ccccc2CN)c(OC)c1 | -58 |
| CCc1ccc(CN2CCC3(CC2)CNC(=O)CO3)o1 | 33.7 |
| CC(C)(C)S(=O)(=O)CCNC1CSCCc2ccccc21 (stereo not drawn) | -56.6 |
| CCCc1nc(C)cc(NCCc2nnc(N)s2)n1 | -16.9 |
| CC(C)N(CCCNC(=O)C1CCCN(C(N)=O)C1)S(C)(=O)=O (stereo not drawn) | 36.5 |
| COCCCC1CCCCN1Cc1cn2cc(C)ccc2n1 (stereo not drawn) | -17.2 |
| Cn1cc(N2C(=O)CC[C@@H]3[C@H]2CCN3Cc2ccncc2)cn1 | -10.4 |
| Cc1cc(C(=O)N2C[C@H](c3ccccc3)[C@@H](N)C2)c2ccc(F)cc2n1 | 13 |
| O=C1NCC2(CCCN(C(=O)c3ccc4c(c3)OCCO4)CC2)O1 (stereo not drawn) | 42.6 |
| CCCn1cc(CN2CCC(c3[nH]ncc3S(C)(=O)=O)C2)cn1 (stereo not drawn) | 45.6 |
| O=C(c1ccnc(N2CCOC(C(F)(F)F)C2)c1)N1CCCC1 (stereo not drawn) | 7.77 |
| COc1ccccc1Cc1nnc(SCCS(C)(=O)=O)o1 | 53.8 |
